Only some compounds are listed: those with a hit (about 4.5% of all), similar ones and a draw of the others.
dFosB activator: enhances mouse delta FosB homodimer DNA binding. P13346. purified delta FosB, TAMRA-CDK5 oligo fluorescence polarization; percent of positive-control signal above neutral wells. activation, % at 25 µM. hit rate 0.99% among 340,000. AID 493131;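 active = mean activation above about 17%, with every replicate also reaching it, limit read from the data, passing the limit was not always enough; inconclusive = only one of the two conditions met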
NR3A LBD binder: NR3A (human) ligand-binding domain modulation. NR3A LBD differential scanning fluorimetry, Tm shift; 0% = protein alone, 100% = glycine-bound protein. Tm shift relative to glycine control, % at 25 µM. hit rate 2.5% among 340,000. AID 1259313;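 active = melting temperature shift of at least 10% of the positive control shift, at one fixed dose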
EBNA-1 inh: blocks EBNA-1 binding to DNA. inhibition, % at 14.8 µM. hit rate 0.34% among 300,000. EBNA-1 DNA binding, fluorescence polarization; in the data active = inhibition above about 28%
Rpn11 inh: inhibitors of human proteasome Rpn11; O00487; human 26S proteasome, Ub4-pepOG fluorescence polarization; 20S core pre-blocked with epoxomicin; inhibition, % at 20 µM; hit rate 0.59% among 360,000; AID 588493;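 active = inhibition at 20 µM, scaled to each plate's controls, above about 33%, limit read from the data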
TPT1 inh: blocks Candida albicans tRNA 2'-phosphotransferase | recombinant caTPT1, FP RNA substrate dephosphorylation | inhibition, % at 5 µM | hit rate 0.81% among 300,000 | AID 1962;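 active = inhibition above the mean of all tested compounds plus 3 SD, set per screening campaign, cut at about 24% in these data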;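 also: plate controls were DMSO alone for no effect and ferristatin control at 100 nM for full effect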
ZTA counter: blocks Epstein-Barr virus ZTA, an EBNA-1 counter-screen | AID 2234 | P03206 | ZTA-DNA binding, fluorescence polarization | inhibition, % at 11 µM | hit rate 0.15% among 320,000; in the data active = inhibition above about 33%
Rpn11 inh conf: Rpn11 inhibition confirmation, single concentration. hit rate 29% among 1,900. shares compounds with Rpn11 inh. purified human 26S proteasome, Ub4-pepOG fluorescence polarization; proteasome pretreated with epoxomicin. inhibition, % at 20 µM
MMP-2 inh: counter-screen for RPN11 inhibitors: inhibition of human MMP-2 | shares compounds with Rpn11 inh | recombinant MMP-2, FRET peptide cleavage fluorescence | inhibition, % at 20 µM | hit rate 4% among 1,900 | AID 602330;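 also: human MMP-2 activated beforehand with APMA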
Thrombin FP: counter-screen for RPN11 inhibitors: inhibition of bovine thrombin. shares compounds with Rpn11 inh. bovine thrombin cleavage of Ub4-pepOG, fluorescence polarization. inhibition, % at 20 µM. hit rate 13% among 1,900;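 active = mean inhibition at least 40% at 20 µM, or signal 3 deviations below plate average, so some actives read negative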;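 also: plate controls were thrombin with DMSO for no effect and buffer wells lacking thrombin for full effect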
Target sequence (P00735 whole entry, looked up): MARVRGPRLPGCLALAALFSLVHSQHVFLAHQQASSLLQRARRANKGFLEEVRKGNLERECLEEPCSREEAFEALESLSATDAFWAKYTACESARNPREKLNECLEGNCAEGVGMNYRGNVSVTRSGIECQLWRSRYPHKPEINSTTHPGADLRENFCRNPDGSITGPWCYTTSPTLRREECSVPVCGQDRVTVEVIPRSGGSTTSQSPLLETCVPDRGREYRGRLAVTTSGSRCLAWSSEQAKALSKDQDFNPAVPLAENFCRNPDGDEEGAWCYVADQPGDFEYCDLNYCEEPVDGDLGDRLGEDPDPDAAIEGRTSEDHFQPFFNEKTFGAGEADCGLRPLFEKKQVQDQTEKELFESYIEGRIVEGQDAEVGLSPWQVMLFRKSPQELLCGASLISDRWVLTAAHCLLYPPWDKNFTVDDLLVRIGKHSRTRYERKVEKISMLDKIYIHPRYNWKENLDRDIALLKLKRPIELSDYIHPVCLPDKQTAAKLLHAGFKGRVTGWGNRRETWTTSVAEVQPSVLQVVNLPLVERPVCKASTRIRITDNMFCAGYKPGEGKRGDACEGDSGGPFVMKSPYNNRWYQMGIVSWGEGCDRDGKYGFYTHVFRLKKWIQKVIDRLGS
An asterisk follows results filed as active; ? = inconclusive; nt = no result given. Rule as the data show it, unless noted: active = inhibition above about 40%; inactive = the rest.

SMILES	dFosB activator	NR3A LBD binder	EBNA-1 inh	Rpn11 inh	TPT1 inh	ZTA counter	Rpn11 inh conf	MMP-2 inh	Thrombin FP
O=C(O)c1cc(-c2cccnc2)nc2ccc(Br)cc12	-11	0	-10	-2	0	-5	nt	nt	nt
CCN1CCN(Cc2ccc(NC(=O)c3ccc(C)c(NC(=O)c4csc(-c5ccncc5)n4)c3)cc2C(F)(F)F)CC1	-24	-12	7	55*	-2	16	39	-12	-7
O=C(O)CC/C(=C\c1ccc(N2CCOCC2)c([N+](=O)[O-])c1)c1nc2ccccc2s1	0	5	nt	3	nt	nt	nt	nt	nt
O=C(O)CCCCCN1C(=O)/C(=C/c2cn(-c3ccccc3)nc2-c2cccs2)SC1=S	-23	20*	nt	51*	nt	nt	84*	-18	48*
Cc1nc2sc(-c3ccccc3)cc2c(=O)[nH]1	-7	0	10	48*	7	-1	10	-24	-1
O=C1C(=Cc2cn(-c3ccccc3)nc2-c2ccc(OCc3ccc(Cl)cc3)cc2)SC(=S)N1CCS(=O)(=O)O	nt	nt	nt	116*	nt	nt	104*	65*	183*
CCO[C@@H]1OC(C(N)=O)=C[C@H](c2cn(C(C)=O)c3ccccc23)[C@H]1CCCO	-2	-1	10	5	1	17	nt	nt	nt
O=C(O)c1cn(C2CC2)c2cc(N3CCN(S(=O)(=O)c4ccc5c(c4)OCCO5)CC3)c(F)cc2c1=O	-13	0	-10	102*	1	-10	16	-10	14
CCOC(=O)c1sc(NN=C(C(=O)OC)C(=O)OC)c(C(=O)OCC)c1C	2	-7	-1	43*	7	9	11	34	4
Cc1cc(C)c2cc3c(N)c(C(=O)Nc4c(C)[nH]c(=O)[nH]c4=O)sc3nc2c1	-10	1	11	46*	48*	4	122*	-29	13
Clc1ccc(OCCSCc2nc3ccccc3[nH]2)cc1	-2	-5	4	44*	16	1	26	-9	15
CCn1c(=O)cc(C(F)(F)F)[nH]c1=S	-6	0	-1	53*	-2	2	-2	9	-10
COc1cccc(CC(NC(C)=O)C(=O)NC2CCN(C(=O)C3CCCCC3)CC2)c1OC (stereo unspecified)	1	0	nt	-6	nt	nt	nt	nt	nt
CCOc1ccc(N2CC(C(=O)NC3=NCCS3)CC2=O)cc1 (stereo unspecified)	-5	-2	-2	6	-4	-2	nt	nt	nt
Nc1cccn2c(-c3ccc(Cl)c(Cl)c3)cnc12	-9	8	-17	54*	18	0	32	-15	4
COc1cc(O)oc1C=Nc1ccc(C(=O)O)cc1	2	-1	-9	6	-2	-18	nt	nt	nt
CCn1c(O)c(/C=N/N=C2CCCC2)c2ccc(C3=NNC(=O)CC3)cc21	-6	-2	8	40*	12	-11	35	-49	6
O=C(NC1CCCCCC1)c1ccc(=O)n(Cc2ccccc2)n1	-5	-3	1	-4	0	-7	nt	nt	nt
c1ccc(CN2CCC3(CC2)Nc2ccccc2S3)cc1	0	0	-6	1	-1	-3	nt	nt	nt
CN(C)c1ccc(/C=C(\C#N)C(=O)OCC(=O)N(C)C2CCS(=O)(=O)C2)cc1 (stereo unspecified)	-90	1	nt	78*	nt	-12	61*	-5	56*
C=CC1=C(C(=O)O)N2C(=O)C(NC(=O)Cc3ccccc3)C2SC1 (stereo unspecified)	-8	4	3	138*	3	8	34	31	-20
COc1cc(C2C3=C(CCCC3=O)Nc3[nH]n(-c4ccccc4)c(=O)c32)cc(OC)c1OC (stereo unspecified)	-2	1	-12	0	-2	-8	nt	nt	nt
Cc1ccc2nc(C3CCN(C(=O)NCc4ccccc4)CC3)[nH]c2c1	-4	1	5	-5	0	-7	nt	nt	nt
O=C(CCN1C(=O)/C(=C/c2ccco2)SC1=S)Nc1ccc(C(=O)O)c(O)c1	-13	-3	-5	64*	14	27	9	37	-1
COc1cccc(/C=N/NC(=O)CSc2cccc3cccnc23)c1	-9	1	-11	38*	3	-16	-16	2	-17
SMILES	dFosB activator	NR3A LBD binder	EBNA-1 inh	Rpn11 inh	TPT1 inh	ZTA counter	Rpn11 inh conf	MMP-2 inh	Thrombin FP
CCn1c(NC(=O)c2cccc(Cn3cc(Cl)cn3)c2)nc2ccccc21	-8	-14	7	1	-1	-5	nt	nt	nt
CCCNC(=O)C1(C)CCN(Cc2csc3ccccc23)C1 (stereo unspecified)	nt	nt	nt	1	nt	nt	nt	nt	nt
COc1ccc(OCC(=O)Nc2ccc3oc(-c4ccncc4)nc3c2)cc1	4	-10	-1	26	-1	-9	nt	nt	nt
COc1ccc(-c2cc(C(=O)Nc3ccc(C)cc3)no2)cc1	-1	-1	11	0	-1	14	nt	nt	nt
O=c1c2ccccc2nc(SCc2ccc([N+](=O)[O-])cc2)n1-c1ccccc1	1	-1	2	11	-1	3	nt	nt	nt
C=CCN1C=C/C(=C\C=C(C#N)C#N)c2ccccc21	-2	-19	-5	103*	16	17	90*	-37	89*
COc1ccc(C2C(C#N)=C(N)Oc3cc(O)ccc32)cc1 (stereo unspecified)	6	-13	nt	9	nt	nt	nt	nt	nt
O=[N+]([O-])c1ccc(O)c(/C=N/NC2=NS(=O)(=O)c3ccccc32)c1	4	-1	-5	49*	3	-8	90*	22	30
COc1ccc2cc(C#N)c(SCC(=O)N3CC(=O)Nc4ccccc43)nc2c1	-5	2	0	48*	3	-10	-4	-42	-20
COc1ccc2cc(-c3csc(-c4cccnc4)n3)ccc2c1	2	26*	-2	65*	0	13	9	-12	3
O=C(O)COc1ccc(/C=C2/SC(=S)N(Cc3ccccc3)C2=O)cc1	-16	4	10	24	13	25	nt	nt	nt
CC(C)c1ccc(OCC(=O)N(Cc2ccccc2)c2ccccn2)cc1	-6	0	1	43*	-1	2	5	-19	7

Screening results deposited in PubChem by several laboratories.
